This note sets out measurements from ChEMBL document CHEMBL2218924, “A broad activity screen in support of a chemogenomic map for kinase signalling research and drug discovery” (Biochem J, 2013).

Assay [1] addresses MAP kinase-activated protein kinase 2 (Homo sapiens) (UniProt P49137). As to conditions: at 10 µM.
In assay [2] the target is MAP kinase-activated protein kinase 3 (Homo sapiens) (UniProt Q16644). As to conditions: at 10 µM.
For assay [3], the target named is Serine/threonine-protein kinase MARK1 (Homo sapiens) (UniProt Q9P0L2). The following applies: at 1 µM.
Assay [4] shares this target. As to conditions: at 10 µM.
In assay [5] the target is Dual specificity mitogen-activated protein kinase kinase 1 (Homo sapiens) (UniProt Q02750). As to conditions: at 1 µM.
Assay [6] shares this target. The following applies: at 10 µM.
Assay [7] deals with Maternal embryonic leucine zipper kinase (Homo sapiens) (UniProt Q14680). As to conditions: at 1 µM.
For assay [8] the target is unchanged. As to conditions: at 10 µM.
The target of assay [9] is Misshapen-like kinase 1 (Homo sapiens) (UniProt Q8N4C8). The following applies: at 1 µM.
Assay [10] has the same target. The following applies: at 10 µM.
Assay [11] concerns the target T1, Dual specificity mitogen-activated protein kinase kinase 6 (Homo sapiens) (UniProt P52564).
T1 sequence (whole entry): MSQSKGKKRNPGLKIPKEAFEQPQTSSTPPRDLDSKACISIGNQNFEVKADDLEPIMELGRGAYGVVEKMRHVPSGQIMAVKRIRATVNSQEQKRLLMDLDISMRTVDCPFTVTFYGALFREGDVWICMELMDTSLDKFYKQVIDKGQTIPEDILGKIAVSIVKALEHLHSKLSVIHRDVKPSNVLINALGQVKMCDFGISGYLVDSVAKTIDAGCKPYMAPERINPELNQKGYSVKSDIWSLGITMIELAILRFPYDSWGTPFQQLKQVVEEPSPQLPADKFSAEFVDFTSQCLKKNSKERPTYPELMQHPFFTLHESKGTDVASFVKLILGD
As to conditions: at 1 µM.

The target of assay [12] is T1, Dual specificity mitogen-activated protein kinase kinase 6 (Homo sapiens). As to conditions: at 10 µM.
The target in assay [13] is T2, Dual specificity mitogen-activated protein kinase kinase 7 (Homo sapiens) (UniProt O14733).
T2 sequence (whole entry): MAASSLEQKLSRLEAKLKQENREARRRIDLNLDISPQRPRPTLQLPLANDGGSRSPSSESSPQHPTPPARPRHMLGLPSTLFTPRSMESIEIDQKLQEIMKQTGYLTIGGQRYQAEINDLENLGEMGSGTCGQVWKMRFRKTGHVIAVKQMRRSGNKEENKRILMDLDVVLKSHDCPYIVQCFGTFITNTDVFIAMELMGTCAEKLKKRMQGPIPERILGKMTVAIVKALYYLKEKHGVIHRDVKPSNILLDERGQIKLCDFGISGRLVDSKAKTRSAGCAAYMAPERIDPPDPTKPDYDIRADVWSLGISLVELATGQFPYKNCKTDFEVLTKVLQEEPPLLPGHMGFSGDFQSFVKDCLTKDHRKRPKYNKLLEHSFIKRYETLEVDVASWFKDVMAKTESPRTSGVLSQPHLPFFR
As to conditions: at 1 µM.

Assay [14] concerns the target T2, Dual specificity mitogen-activated protein kinase kinase 7 (Homo sapiens). The following applies: at 10 µM.
Assay [15] deals with Myosin light chain kinase, smooth muscle (Homo sapiens) (UniProt Q15746). As to conditions: at 1 µM.
For assay [16] the target is unchanged. The following applies: at 10 µM.
For assay [17], the target named is Mitogen-activated protein kinase kinase kinase 9 (Homo sapiens) (UniProt P80192). The following applies: at 1 µM.
Assay [18] has the same target. The following applies: at 10 µM.
In assay [19] the target is Serine/threonine-protein kinase MRCK alpha (Homo sapiens) (UniProt Q5VT25). As to conditions: at 1 µM.
The target is the same in assay [20]. The following applies: at 10 µM.

Each structure is given as a SMILES string.

Sequence of MAP kinase-activated protein kinase 2 (Homo sapiens) (P49137 whole entry, looked up): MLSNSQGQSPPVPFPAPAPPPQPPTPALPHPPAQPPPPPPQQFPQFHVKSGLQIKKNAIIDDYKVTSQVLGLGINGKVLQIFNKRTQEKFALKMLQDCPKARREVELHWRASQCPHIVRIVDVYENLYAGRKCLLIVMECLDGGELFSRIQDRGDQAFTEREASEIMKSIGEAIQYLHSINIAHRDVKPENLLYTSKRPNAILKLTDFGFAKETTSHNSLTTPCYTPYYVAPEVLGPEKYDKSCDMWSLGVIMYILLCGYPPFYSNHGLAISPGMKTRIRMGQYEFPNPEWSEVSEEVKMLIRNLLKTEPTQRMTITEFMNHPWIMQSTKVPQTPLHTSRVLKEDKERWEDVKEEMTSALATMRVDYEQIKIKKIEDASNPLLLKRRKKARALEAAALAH
Sequence of Serine/threonine-protein kinase MARK1 (Homo sapiens) (Q9P0L2 whole entry, looked up): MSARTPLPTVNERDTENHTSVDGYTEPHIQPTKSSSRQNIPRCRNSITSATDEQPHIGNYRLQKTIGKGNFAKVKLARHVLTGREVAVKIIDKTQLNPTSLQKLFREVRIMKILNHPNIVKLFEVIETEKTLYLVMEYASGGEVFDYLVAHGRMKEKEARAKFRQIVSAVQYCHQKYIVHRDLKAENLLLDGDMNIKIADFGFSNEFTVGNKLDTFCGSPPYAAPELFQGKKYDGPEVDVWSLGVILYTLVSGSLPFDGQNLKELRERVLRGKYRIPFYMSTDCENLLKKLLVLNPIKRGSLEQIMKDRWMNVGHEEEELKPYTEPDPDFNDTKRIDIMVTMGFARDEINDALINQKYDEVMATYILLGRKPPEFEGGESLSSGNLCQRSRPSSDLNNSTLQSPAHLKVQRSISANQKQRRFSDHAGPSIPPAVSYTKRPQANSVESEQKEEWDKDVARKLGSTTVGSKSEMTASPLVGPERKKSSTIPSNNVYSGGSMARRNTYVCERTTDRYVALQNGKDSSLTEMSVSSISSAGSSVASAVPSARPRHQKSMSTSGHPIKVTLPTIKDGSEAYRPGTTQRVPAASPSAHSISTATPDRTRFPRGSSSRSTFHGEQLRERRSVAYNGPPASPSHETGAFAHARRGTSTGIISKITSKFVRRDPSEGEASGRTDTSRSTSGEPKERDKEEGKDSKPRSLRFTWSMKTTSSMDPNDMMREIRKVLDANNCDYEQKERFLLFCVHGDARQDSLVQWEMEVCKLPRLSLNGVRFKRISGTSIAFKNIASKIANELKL
Sequence of Maternal embryonic leucine zipper kinase (Homo sapiens) (Q14680 whole entry, looked up): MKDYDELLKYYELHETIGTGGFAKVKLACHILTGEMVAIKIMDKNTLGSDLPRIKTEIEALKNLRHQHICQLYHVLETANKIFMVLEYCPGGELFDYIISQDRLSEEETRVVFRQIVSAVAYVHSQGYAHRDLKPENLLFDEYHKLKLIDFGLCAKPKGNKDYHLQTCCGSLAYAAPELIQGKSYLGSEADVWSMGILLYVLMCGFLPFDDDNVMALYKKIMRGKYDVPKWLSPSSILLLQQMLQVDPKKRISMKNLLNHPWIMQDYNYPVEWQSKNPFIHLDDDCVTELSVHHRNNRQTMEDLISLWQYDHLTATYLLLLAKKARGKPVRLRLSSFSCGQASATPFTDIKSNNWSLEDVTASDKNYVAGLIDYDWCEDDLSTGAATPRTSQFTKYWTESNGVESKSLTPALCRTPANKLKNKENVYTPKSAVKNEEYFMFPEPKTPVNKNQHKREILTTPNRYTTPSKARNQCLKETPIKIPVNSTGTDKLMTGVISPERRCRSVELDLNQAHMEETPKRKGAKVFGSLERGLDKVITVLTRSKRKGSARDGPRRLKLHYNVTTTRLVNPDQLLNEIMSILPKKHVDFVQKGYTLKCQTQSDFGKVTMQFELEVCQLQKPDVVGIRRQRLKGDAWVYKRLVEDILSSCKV
Sequence of Dual specificity mitogen-activated protein kinase kinase 1 (Homo sapiens) (Q02750 whole entry): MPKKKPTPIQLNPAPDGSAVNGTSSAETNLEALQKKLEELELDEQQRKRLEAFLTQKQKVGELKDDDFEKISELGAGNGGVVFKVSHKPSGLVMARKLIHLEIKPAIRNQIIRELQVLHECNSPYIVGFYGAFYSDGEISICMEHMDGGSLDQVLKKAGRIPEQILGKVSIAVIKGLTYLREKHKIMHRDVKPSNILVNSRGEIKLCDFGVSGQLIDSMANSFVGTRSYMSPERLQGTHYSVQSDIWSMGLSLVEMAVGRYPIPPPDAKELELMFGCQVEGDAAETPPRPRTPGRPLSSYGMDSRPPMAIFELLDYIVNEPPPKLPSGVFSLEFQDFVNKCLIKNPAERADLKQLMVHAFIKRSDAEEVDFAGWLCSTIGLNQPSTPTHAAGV
Sequence of MAP kinase-activated protein kinase 3 (Homo sapiens) (Q16644 whole entry, looked up): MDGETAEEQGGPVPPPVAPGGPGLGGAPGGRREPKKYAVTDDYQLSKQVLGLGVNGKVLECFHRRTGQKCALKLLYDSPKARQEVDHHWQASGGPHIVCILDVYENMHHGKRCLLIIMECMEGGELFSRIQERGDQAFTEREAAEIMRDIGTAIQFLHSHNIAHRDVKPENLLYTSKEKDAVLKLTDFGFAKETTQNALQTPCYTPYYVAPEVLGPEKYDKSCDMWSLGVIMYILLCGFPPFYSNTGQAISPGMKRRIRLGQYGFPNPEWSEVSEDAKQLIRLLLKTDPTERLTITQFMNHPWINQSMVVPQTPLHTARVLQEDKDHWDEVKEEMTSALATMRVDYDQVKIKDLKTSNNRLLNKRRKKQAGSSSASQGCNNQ
Sequence of Serine/threonine-protein kinase MRCK alpha (Homo sapiens) (Q5VT25 whole entry): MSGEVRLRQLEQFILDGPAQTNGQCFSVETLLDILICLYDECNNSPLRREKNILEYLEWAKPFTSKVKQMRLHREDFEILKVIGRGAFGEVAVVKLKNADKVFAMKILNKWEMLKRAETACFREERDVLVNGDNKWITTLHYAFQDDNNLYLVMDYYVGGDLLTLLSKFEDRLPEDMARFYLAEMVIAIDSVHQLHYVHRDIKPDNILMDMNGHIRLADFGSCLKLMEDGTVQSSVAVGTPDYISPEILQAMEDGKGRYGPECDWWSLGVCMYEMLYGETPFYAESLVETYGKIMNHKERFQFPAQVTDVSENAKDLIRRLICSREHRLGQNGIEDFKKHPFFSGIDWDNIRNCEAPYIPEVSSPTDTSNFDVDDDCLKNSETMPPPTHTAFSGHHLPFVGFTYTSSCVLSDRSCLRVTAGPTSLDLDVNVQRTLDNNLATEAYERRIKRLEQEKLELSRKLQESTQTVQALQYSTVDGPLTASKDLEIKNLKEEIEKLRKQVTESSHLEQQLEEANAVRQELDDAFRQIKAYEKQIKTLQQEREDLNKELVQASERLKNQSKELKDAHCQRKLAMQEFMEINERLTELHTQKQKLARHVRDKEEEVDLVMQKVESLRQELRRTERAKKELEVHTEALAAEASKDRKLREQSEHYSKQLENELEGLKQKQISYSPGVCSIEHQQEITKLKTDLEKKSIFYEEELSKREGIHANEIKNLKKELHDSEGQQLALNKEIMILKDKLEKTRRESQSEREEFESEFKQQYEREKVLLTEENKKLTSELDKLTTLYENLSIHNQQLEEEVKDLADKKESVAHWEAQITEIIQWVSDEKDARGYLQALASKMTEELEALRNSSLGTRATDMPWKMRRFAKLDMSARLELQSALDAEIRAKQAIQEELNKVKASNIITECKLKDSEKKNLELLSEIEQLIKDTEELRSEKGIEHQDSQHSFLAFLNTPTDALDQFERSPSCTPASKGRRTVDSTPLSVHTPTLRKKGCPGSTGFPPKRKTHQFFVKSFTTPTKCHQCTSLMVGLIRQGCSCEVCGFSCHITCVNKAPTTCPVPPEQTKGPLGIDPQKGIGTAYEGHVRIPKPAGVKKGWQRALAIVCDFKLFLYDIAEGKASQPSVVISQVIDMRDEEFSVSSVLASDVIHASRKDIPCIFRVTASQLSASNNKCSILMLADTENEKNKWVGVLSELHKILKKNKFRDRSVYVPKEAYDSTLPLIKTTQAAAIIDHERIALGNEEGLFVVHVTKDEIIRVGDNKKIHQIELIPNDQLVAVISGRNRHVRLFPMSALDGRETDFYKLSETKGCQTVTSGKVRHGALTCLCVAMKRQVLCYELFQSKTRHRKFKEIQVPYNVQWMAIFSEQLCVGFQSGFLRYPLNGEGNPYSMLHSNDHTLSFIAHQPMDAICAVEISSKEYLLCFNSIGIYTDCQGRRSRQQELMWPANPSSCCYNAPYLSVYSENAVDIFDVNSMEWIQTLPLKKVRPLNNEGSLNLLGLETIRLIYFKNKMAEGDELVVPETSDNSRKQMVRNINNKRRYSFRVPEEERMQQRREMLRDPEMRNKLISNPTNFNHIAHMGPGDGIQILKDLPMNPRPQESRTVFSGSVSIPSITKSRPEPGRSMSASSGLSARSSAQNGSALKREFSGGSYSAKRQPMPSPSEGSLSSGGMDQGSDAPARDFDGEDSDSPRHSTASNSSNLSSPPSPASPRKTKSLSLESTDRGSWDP

With `Oc1ccc(-c2nc(-c3ccc(F)cc3)c(-c3ccncc3)[nH]2)cc1`, the residual activity in assay [1] turned out to be 105%; in assay [2], 102%; in [3], 95%; in assay [4], 97%; in [5], 90%; in [6] it was 104%. The residual activity is 92% in [7]; 46% in assay [8]; 91% in assay [9]; 49% in [10]; 12% in assay [11]; -1% in assay [12]. For the same compound, the residual activity in assay [13] is 80%; in assay [14] it was 57%; in [15], 111%; in [16], 80%; in assay [17], 54%; in [18], 12%. For the same compound, the residual activity is 116% in [19] and 103% in assay [20].

Turning to `COc1ccc(S(=O)(=O)N(CCO)c2ccccc2CN(C)C/C=C/c2ccc(Cl)cc2)cc1`, the residual activity in assay [1] came out at 73%; in assay [2], 84%; in assay [3] it was 83%; in assay [4], 77%; in [5], 97%; in [6] it was 79%. The residual activity in [7] was 90%; in assay [8] it was 63%; in assay [9], 98%; in assay [10] it was 97%; in assay [11] it was 99%; in assay [12] it was 74%. Also, the residual activity in assay [13] came out at 101%; in assay [14], 73%; in assay [15] it was 97%; in [16] it was 41%; in assay [17], 99%; in assay [18], 92%. Also, the residual activity in assay [19] turned out to be 119%; in assay [20], 113%.

`O=C1Nc2cc(Br)ccc2/C1=C1/Nc2ccccc2/C1=N\O`: the residual activity in assay [1] worked out at 90%; in [2], 91%; in [3] it was 21%; in [4], 19%; in assay [5], 71%; in assay [6], 107%. Moreover, the residual activity was 34% in assay [7]; 48% in [8]; 91% in assay [9]; 70% in assay [10]; 87% in assay [11]; 65% in assay [12]. In addition, the residual activity was determined as 80% in [13]; 93% in [14]; 25% in assay [15]; 32% in [16]; 21% in [17]; 10% in assay [18]. The values for the residual activity in assay [19] and in [20] were 141% and 103%, respectively.

Regarding `Oc1c2ccccc2c2c3c(cccc13)N=N2`, the residual activity in assay [1] is 69%; in [2], 103%; in assay [3], 38%; in assay [4], 6%; in assay [5], 75%; in [6], 50%. The residual activity is 13% in assay [7]; 0% in assay [8]; 86% in assay [9]; 50% in assay [10]; 82% in assay [11]; 13% in assay [12]. Moreover, the residual activity in assay [13] was 58%; in assay [14] it was 6%; in assay [15], 29%; in [16], 3%; in assay [17] it was 13%; in assay [18], 4%. Further, the residual activity in [19] was determined as 115%; in assay [20] it was 116%.

Regarding `O=C1NC(=O)/C(=C\c2ccc3nccnc3c2)S1`, the residual activity in assay [1] was determined as 85%; in assay [2] it was 91%; in [3] it was 86%; in [4], 71%; in [5] it was 108%; in assay [6], 84%. Moreover, the residual activity in assay [7] was determined as 64%; in assay [8] it was 31%; in assay [9] it was 89%; in [10], 61%; in assay [11], 95%; in assay [12] it was 85%. The residual activity in [13] is 96%; in assay [14], 88%; in [15], 81%; in assay [16] it was 62%; in [17], 80%; in [18] it was 53%. Besides, the residual activity in assay [19] was found to be 106%; in assay [20] it was 93%.

For `COc1cc2ncnc(N3CCN(C(=O)Nc4ccc(Oc5ccccc5)cc4)CC3)c2cc1OC`, the residual activity in assay [1] was 110%; in assay [2], 117%; in [3] it was 86%; in assay [4], 78%; in assay [5] it was 115%; in assay [6], 94%. For the same compound, the residual activity stood at 81% in assay [7]; 101% in assay [8]; 95% in [9]; 88% in [10]; 87% in assay [11]; 81% in assay [12]. The residual activity in [13] worked out at 144%; in [14], 111%; in assay [15] it was 77%; in assay [16], 97%; in assay [17] it was 87%; in assay [18], 91%.

For the compound `Cc1nc2cc3nc(-c4cccs4)cnc3cc2n1C`, the residual activity is 114% in assay [1]; 100% in assay [2]; 107% in assay [3]; 100% in [4]; 120% in [5]; 91% in assay [6]. Besides, the residual activity was 89% in assay [7]; 67% in assay [8]; 112% in assay [9]; 98% in [10]; 75% in [11]; 149% in [12]. In addition, the residual activity was 109% in [13]; 110% in [14]; 82% in assay [15]; 105% in assay [16]; 86% in assay [17]; 44% in assay [18]. Further, the residual activity in [19] turned out to be 116%; in assay [20] it was 102%.
